In the supplement of paper PMC11732987, “Enantioselective OTUD7B fragment discovery through chemoproteomics screening and high-throughput optimisation” (Communications Chemistry, 2025):

Assays:
Experiment in all cases: log2 ratio of Biotin-Ahx-Ub-VS probe labelling (fragment/DMSO); higher = less target engagement (more negative = stronger competition), active = hit call of the paper (q ≤ 0.05, log2 ratio ≤ -1)
Settings in all cases: compound concentration: 200 uM; treatment time: 3 h
USP34 = USP34 (UniProt Q70CQ2)
Chain of USP34 (Q70CQ2 whole entry, the tested form may be a part): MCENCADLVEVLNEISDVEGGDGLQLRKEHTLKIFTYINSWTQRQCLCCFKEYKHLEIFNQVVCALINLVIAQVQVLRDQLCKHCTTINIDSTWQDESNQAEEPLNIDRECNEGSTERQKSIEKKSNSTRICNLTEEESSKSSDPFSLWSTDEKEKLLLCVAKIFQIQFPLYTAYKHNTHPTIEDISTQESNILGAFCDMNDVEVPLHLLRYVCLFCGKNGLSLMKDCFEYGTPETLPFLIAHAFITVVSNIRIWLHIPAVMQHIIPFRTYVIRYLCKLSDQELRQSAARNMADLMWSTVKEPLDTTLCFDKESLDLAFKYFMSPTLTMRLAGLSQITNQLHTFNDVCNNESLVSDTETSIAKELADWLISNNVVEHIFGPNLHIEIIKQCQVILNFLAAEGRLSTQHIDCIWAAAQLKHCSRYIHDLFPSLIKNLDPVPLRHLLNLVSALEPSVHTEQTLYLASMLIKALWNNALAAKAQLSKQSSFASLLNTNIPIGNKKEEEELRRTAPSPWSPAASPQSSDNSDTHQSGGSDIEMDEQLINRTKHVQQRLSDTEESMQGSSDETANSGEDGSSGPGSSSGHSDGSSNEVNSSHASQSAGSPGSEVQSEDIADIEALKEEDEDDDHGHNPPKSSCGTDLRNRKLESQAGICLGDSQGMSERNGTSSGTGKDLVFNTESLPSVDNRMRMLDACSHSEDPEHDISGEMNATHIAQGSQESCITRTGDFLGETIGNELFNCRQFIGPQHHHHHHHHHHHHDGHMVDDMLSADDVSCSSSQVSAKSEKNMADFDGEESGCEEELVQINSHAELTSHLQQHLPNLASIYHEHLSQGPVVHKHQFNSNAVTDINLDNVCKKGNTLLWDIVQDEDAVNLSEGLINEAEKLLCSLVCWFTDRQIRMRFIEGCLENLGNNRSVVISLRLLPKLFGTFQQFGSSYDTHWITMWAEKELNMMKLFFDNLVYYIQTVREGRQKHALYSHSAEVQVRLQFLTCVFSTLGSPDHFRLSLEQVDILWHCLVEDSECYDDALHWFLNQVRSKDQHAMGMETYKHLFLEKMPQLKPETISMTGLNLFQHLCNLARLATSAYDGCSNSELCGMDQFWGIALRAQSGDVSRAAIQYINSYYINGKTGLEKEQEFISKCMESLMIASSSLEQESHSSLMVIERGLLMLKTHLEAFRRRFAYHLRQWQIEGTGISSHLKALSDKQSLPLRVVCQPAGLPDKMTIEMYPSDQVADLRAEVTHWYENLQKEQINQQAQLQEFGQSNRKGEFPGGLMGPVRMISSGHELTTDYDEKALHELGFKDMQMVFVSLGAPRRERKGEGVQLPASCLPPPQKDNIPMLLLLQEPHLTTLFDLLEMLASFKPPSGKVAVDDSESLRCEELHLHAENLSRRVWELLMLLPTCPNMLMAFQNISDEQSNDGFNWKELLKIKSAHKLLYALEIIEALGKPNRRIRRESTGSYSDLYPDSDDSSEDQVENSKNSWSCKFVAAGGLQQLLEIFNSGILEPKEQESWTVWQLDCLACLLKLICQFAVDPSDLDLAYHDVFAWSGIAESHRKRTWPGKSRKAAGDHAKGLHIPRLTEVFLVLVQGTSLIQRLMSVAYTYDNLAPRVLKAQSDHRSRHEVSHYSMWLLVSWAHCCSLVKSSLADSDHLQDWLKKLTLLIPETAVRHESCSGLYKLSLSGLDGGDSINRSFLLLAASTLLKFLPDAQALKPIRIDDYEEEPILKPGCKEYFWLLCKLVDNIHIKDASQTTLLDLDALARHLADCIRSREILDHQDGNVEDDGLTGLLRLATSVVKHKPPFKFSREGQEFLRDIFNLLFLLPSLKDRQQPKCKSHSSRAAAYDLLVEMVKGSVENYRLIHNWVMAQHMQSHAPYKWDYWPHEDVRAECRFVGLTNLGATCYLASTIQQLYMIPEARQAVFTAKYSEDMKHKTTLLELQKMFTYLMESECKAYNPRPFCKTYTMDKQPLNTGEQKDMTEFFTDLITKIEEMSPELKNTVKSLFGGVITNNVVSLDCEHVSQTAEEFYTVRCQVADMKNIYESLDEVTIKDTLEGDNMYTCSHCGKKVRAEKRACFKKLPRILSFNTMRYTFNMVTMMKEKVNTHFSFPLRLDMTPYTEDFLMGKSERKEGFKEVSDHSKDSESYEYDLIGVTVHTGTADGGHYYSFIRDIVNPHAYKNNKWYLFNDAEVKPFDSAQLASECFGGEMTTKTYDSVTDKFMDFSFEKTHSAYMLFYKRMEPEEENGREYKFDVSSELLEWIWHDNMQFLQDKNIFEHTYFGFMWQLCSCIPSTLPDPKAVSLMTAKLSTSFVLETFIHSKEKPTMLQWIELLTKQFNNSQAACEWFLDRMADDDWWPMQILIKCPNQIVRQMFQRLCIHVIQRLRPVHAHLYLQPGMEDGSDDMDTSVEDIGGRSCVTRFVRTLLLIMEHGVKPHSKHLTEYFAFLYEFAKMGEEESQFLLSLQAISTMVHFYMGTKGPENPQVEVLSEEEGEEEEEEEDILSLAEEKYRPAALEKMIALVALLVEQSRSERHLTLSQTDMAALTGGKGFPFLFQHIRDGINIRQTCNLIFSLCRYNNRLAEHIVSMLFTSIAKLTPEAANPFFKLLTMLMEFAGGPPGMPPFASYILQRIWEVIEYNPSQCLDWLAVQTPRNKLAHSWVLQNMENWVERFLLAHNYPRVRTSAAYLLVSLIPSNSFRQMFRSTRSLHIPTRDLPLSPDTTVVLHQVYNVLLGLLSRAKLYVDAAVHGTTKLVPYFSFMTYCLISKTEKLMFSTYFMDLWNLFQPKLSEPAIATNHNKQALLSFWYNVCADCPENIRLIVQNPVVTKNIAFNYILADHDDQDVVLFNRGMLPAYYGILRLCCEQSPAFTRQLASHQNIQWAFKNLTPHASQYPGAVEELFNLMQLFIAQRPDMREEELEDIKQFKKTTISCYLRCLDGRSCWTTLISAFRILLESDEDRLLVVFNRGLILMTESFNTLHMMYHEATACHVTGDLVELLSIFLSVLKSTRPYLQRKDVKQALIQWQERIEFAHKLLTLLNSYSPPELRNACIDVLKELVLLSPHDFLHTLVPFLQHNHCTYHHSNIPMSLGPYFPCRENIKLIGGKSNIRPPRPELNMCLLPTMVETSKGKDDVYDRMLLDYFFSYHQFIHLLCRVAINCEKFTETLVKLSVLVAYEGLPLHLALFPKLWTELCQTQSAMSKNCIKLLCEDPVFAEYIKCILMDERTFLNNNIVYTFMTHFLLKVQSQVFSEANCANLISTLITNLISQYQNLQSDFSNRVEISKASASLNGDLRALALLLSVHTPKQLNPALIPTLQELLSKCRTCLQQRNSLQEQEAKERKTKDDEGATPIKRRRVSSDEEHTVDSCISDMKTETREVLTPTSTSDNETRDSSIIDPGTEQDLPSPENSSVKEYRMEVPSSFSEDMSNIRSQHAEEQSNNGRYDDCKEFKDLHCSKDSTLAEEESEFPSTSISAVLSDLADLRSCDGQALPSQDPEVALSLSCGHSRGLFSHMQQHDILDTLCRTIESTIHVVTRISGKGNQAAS
Outline: (§1)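 HEK293T lysate, 495 µg per sample in Tris/CHAPS/IGEPAL buffer with protease inhibitors, was treated in triplicate with fragment at 200 µM or vehicle for 3 h and then with Biotin-Ahx-Ub-VS at 0.5 µM final for 1 h. Labelled DUBs were NeutrAvidin-enriched, digested with LysC and trypsin, and run by diaPASEF LC-MS/MS. Spectronaut label-free quantities were global-median-normalised, and values are average log2 fragment/vehicle ratios by unpaired t-test on proteins with ≥2 unique peptides.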

USP36 = target: T1, USP36 (UniProt Q9P275)
T1 sequence (whole entry): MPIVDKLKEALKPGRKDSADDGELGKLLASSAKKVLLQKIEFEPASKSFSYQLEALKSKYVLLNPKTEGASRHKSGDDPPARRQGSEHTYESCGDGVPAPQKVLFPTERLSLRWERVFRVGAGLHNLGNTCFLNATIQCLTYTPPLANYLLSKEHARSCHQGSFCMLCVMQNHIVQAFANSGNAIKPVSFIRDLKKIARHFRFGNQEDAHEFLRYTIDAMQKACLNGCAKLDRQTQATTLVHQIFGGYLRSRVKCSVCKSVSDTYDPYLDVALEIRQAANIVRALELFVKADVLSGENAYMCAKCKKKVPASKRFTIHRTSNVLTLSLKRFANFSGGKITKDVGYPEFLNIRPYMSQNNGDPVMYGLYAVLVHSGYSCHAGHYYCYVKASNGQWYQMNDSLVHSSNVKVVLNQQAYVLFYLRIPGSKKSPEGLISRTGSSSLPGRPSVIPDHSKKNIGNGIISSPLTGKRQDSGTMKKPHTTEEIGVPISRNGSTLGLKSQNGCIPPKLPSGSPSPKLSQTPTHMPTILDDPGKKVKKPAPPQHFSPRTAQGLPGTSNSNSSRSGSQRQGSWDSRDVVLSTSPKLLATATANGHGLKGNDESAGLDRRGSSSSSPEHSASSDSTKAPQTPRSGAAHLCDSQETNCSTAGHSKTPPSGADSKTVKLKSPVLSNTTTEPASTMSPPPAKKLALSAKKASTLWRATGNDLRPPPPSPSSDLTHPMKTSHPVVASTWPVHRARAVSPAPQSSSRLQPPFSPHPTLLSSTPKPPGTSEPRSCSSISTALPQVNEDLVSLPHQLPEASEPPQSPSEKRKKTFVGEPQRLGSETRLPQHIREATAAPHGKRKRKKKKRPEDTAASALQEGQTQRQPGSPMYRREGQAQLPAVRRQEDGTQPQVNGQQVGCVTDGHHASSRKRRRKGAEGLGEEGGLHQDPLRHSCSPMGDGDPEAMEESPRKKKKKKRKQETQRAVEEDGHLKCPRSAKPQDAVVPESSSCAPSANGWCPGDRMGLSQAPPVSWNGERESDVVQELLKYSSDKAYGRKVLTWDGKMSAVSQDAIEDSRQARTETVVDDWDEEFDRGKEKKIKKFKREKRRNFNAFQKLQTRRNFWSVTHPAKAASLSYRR
Outline: as §1

USP38 = target: T2, USP38 (UniProt Q8NB14)
T2 sequence (whole entry): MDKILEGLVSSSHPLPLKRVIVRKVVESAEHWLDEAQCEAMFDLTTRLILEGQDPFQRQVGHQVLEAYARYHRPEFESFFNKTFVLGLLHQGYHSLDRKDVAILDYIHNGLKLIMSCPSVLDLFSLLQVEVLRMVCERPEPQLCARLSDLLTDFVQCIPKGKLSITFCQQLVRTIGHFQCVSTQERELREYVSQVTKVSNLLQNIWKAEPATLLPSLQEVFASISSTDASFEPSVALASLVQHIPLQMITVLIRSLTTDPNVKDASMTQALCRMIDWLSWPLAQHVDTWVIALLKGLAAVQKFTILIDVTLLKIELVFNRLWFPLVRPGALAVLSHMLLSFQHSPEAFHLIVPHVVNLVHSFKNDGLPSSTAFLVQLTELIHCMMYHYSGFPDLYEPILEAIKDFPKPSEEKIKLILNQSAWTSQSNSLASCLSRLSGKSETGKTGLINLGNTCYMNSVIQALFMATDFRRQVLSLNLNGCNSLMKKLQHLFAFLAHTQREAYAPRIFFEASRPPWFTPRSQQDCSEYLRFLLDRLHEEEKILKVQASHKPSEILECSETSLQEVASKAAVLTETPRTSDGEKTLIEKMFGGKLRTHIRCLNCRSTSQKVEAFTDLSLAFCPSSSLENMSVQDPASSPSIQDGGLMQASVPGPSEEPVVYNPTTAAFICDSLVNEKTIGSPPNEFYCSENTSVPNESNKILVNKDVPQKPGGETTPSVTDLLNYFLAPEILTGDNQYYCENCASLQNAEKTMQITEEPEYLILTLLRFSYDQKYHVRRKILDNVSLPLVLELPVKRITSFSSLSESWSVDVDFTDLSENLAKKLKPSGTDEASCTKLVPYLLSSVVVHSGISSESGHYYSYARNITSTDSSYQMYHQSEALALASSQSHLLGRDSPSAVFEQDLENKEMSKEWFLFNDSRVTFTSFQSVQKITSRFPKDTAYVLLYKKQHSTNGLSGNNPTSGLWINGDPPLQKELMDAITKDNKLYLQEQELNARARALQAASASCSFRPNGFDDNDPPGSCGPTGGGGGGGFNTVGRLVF
Outline: as §1

USP39 = target: T3, USP39 (UniProt Q53GS9)
T3 sequence (whole entry): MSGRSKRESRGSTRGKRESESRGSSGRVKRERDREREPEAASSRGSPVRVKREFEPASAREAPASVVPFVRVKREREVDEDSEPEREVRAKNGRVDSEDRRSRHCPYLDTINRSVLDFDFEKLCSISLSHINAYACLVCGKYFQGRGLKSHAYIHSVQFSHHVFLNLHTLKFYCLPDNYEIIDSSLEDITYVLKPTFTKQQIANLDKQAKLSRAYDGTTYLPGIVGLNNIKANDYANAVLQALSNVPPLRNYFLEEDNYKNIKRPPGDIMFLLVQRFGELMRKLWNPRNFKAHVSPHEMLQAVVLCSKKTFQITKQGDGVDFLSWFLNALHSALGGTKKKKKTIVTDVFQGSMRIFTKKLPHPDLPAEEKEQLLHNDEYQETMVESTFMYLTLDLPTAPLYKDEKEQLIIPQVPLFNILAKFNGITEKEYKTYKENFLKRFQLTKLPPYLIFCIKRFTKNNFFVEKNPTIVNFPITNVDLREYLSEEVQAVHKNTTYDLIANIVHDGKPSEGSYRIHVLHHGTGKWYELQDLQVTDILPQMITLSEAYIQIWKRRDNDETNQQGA
Outline: as §1

USP4 = target: T4, USP4 (UniProt Q13107)
T4 sequence (whole entry): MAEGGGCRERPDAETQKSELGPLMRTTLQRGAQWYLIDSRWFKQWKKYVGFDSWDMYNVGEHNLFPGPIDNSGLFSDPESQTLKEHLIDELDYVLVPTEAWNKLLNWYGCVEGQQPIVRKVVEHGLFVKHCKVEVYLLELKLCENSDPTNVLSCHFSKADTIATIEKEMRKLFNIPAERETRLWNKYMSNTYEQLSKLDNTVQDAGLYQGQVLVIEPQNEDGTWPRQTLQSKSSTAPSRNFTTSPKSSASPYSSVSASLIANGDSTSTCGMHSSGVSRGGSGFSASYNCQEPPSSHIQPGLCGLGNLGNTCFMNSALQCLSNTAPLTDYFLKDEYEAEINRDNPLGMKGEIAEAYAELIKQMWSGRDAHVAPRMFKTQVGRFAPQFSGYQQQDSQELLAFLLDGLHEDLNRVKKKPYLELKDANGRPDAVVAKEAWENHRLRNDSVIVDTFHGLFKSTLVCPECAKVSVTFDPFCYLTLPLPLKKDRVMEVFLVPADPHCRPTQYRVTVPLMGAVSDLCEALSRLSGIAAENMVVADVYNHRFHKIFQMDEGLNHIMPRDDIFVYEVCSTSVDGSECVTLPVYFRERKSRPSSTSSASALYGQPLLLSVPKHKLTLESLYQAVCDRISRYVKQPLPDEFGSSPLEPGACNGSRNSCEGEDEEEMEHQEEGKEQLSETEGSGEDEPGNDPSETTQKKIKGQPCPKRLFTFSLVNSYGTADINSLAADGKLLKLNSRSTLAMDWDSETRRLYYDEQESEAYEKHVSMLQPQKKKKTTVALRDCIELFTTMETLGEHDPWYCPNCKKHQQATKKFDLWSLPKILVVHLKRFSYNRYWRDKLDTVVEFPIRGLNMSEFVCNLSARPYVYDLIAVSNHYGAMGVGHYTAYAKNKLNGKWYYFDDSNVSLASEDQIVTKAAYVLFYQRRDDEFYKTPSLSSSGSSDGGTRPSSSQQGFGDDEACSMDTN
Outline: as §1

Measured: log2 ratio of Biotin-Ahx-Ub-VS probe labelling

Cc1ccc(N(C(=O)CCl)C2C=CS(=O)(=O)C2)cc1 (stereo not given)
inactive: USP34 -0.0862 | USP36 -0.145 | USP38 0.105 | USP39 0.107 | USP4 0.0944
